In all, about 390,000 compounds went through this assay and about 910 (0.23%) were called active. Inconclusive results (about 5%) are left out. No cut-off for these calls is given here. The entries come from a sample that favours actives as a whole.
The molecules below were run against T1, Ubiquitin carboxyl-terminal hydrolase 1 (Homo sapiens) (UniProt O94782) (assay: Inhibitors of USP1/UAF1: Primary Screen.).
T1 sequence (whole entry): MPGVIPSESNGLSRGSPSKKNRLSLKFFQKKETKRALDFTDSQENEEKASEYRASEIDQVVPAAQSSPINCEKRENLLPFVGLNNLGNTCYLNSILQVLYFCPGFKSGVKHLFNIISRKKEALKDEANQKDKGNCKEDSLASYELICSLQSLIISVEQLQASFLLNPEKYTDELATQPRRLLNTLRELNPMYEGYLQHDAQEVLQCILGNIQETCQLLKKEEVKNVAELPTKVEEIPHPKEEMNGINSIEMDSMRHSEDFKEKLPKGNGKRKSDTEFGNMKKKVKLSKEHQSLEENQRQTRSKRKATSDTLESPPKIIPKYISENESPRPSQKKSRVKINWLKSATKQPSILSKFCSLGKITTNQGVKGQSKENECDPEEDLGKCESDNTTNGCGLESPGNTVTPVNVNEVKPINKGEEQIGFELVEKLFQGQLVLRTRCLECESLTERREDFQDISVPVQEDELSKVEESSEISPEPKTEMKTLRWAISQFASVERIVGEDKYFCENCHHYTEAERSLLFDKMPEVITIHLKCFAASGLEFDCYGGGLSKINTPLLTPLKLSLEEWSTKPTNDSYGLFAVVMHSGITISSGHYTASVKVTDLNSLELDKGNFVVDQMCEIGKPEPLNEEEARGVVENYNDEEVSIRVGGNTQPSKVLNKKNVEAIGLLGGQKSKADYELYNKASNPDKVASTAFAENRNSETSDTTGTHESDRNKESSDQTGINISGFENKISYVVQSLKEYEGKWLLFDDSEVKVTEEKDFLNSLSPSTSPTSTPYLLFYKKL
Assay type: functional

Structure (SMILES) | Potency
CCn1nc(-c2ccccc2)nc2c(=O)n(C)c(=O)nc1-2 | 89.1 µM (active)
